# IL1B secr inh – inhibitors of inflammasome signaling (IL-1 beta secretion). THP-1 LPS/ATP IL-1B secretion, AlphaLISA, 16 h; stronger effect = lower value. activity change, % at 57.5 µM. 360,000 tested, 4.7% active; in the data active = activity change below about -50%; inconclusive = mostly about -30% to -49%; note: % is set by controls: 0 for no effect and ±100 for the full control effect
#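 THP-1 cells pretreated 1 hr with compounds (up to 57.5 uM final), then stimulated with LPS (250 ng/mL final) plus ATP (1.25 mM final); secreted IL-1B measured by AlphaLISA after 16 hr, decreased signal indicating inhibition.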
# TDP1 cell noCPT – qHTS for Inhibitors of human tyrosyl-DNA phosphodiesterase 1 (TDP1): qHTS in cells in absence of CPT | 420,000 tested, 15% active | DT40 Tdp1-/- hTDP1 cells, no CPT, ATP luminescence, 48 h | Potency, µM (doses to about 46.2 µM), for the others: top-dose activity change, negative = growth inhibition, most hits filed as inhibitors; note: potency is the fitted concentration of half-maximal effect; % is set by controls: 0 for no effect and ±100 for the full control effect; nearly all actives have a fitted effect of over 55% in size
#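 Cells were dispensed at 400 per well, compounds added by pin tool, plates incubated ≥48 hr at 37 °C, then CellTiter-Glo added for 30 min at room temperature before luminescence reading. Line: DT40 Tdp1-/- complemented with hTDP1; camptothecin omitted.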
# D3 ag – activates the human D3 dopamine receptor | P35462 | max activation, % | AID 652048 | D3R DiscoveRx beta-arrestin cells, luminescence, 90 min | 410,000 tested, 0.58% active; in the data active = max activation above about 30%; note: 0% is about no effect
# Target sequence (P35462 whole entry, looked up): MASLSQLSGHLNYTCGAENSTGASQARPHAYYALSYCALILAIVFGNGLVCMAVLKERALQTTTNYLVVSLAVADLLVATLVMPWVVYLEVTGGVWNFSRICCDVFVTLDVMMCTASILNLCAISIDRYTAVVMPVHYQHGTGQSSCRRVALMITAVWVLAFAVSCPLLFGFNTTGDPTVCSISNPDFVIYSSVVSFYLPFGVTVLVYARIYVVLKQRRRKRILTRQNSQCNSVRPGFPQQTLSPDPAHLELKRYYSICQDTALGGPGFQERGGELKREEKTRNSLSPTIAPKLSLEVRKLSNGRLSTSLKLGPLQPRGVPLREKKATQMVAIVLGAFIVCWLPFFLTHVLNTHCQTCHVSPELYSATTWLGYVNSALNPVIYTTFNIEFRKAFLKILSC
#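 Agonist mode: compounds and dopamine controls were applied to plated cells for 90 min at 37 degrees C after an overnight attachment at 1500 cells/well. Luminescent read-out followed 30 - 60 minutes at room temperature with DiscoveRx detection reagent.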
# DT40 TDP1 CPT – DT40-hTDP1 cell growth loss with CPT; chicken DT40 Tdp1-/-;hTDP1 cells + 20 nM CPT, ATP luminescence, 48 h; Potency, µM (doses to about 46.2 µM), for the others: top-dose activity change, negative = growth inhibition, hits mostly inhibitors; 420,000 tested, 12% active; AID 686979; note: potency is the fitted concentration of half-maximal effect; % is set by controls: 0 for no effect and ±100 for the full control effect; nearly all actives have a fitted effect of over 55% in size
#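 Chicken DT40 Tdp1-/- cells complemented with human TDP1, 400 cells/well, exposed to compounds plus 20 nM camptothecin for at least 48 h at 37 C; viability read as ATP content by CellTiter-Glo luminescence.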
# D3 antag – antagonists of human D3 dopamine receptor | P35462 | D3R cells, DiscoveRx beta-arrestin luminescence, antagonist mode; stronger effect = lower value | max response, negative = inhibition, % | 360,000 tested, 2.5% active; in the data active = max response below about -50%; inconclusive = no clear call, values can overlap the other calls; note: % is set by controls: 0 for no effect and ±100 for the full control effect
#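 Cells expressing the human receptor were seeded at 1500 cells/well, incubated overnight at 37 degrees C in 5% CO2, then exposed to library compounds with dopamine controls for 90 minutes at 37 degrees C before luminescent detection.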
# ClpP mod – qHTS Assay for Activators of ClpP; ATP-dependent Clp protease proteolytic subunit (Bacillus subtilis (strain 168)), P80244; purified B. subtilis ClpP, FRET peptide cleavage, 20 min; Potency, µM (doses to about 57.5 µM), for inactives: at the highest dose activity change, negative = active; 340,000 tested, 1.9% active; AID 651965, 2013; active = well fitted falling curve with a large enough effect; inconclusive = small, poorly fitted or top-dose-only effect; inactive = no such curve, though single readings can be large or run the other way; note: potency is the fitted concentration of half-maximal effect; the source files actives as falling curves though it sought activators and does not explain the sign; nearly all actives have a fitted effect of over 65% in size
# Target sequence (P80244 whole entry, looked up): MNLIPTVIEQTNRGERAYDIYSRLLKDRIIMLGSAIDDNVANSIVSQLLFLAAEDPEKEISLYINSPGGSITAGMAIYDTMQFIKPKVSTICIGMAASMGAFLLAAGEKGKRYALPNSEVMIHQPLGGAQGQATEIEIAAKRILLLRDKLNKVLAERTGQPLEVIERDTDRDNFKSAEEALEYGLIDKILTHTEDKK
#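 Purified B. subtilis ClpP, 10 microg/mL final in Tris/HCl pH8 with KCl, BSA, glycerol and Tween-20, cleaved an Abz/nitrotyrosine-quenched decapeptide. Fluorescence (ex 320, em 430) was read at 0 and 20 min at room temperature. Delta was normalized to 5.8 microM ADEP and DMSO/no-enzyme controls.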
# * = called active by the depositor; ? = inconclusive; / = no result given; ! = not confirmed by another sample. Most compounds without a hit are left out; they make up all but 21% or so of the library. Unless noted, calls come from the whole dose curve; as a rule, active = well fitted inhibition curve with a large enough effect; inconclusive = small, poorly fitted or top-dose-only effect; inactive = flat fitted curve, though single readings scatter.
SMILES,IL1B secr inh,TDP1 cell noCPT,D3 ag,DT40 TDP1 CPT,D3 antag,ClpP mod
COc1ccccc1CN(C)C(=O)CSc1nnc(C2CC2)n1C1CC1,16,16µM*,3,?,4,-1%
COc1ccccc1C(=O)NCCC(=O)Nc1cccc(S(=O)(=O)N2CCCC2)c1,-21,?,2,-26%,4,2%
CCCCn1c(SCC(=O)NCc2ccc(OC)c(C(=O)O)c2)nc2cc(S(N)(=O)=O)ccc21,7,-22%,-7,0%,1,/
COc1ccc(/C=C(\C#N)c2nc3ccccc3c(=O)[nH]2)cc1OC,/,18µM*,2,?,/,1%
CC(=O)N1CCc2cc(S(=O)(=O)NCc3ccc(C)cc3)ccc21,51,7.3µM*,12,?,8,/
FC(F)(F)c1ccccc1-c1nc(N2CCOCC2)c2ccccc2n1,/,-6%,/,-2%,/,/
CSc1nc(C)cc(/C=C\c2ccccc2)c1C#N,4,-4%,13,-10%,-10,28µM*
O=C(/C=C/c1ccccc1)Nc1ncn[nH]1,-108*,10µM*,-11,7.3µM*,?,-1%
CCOc1cccc2cc(-c3csc(NC(=O)CCC(=O)NCCN4CCCCC4C)n3)c(=O)oc12 (centres undefined),-17,?,10,-4%,10,1%
COc1cccc(NC(=O)C2(C)CCN2Cc2ccc3ccccc3c2)c1 (centres undefined),6,?,16,?,33,-2%
Cc1ccc(NC(=S)NCCc2ccc(F)cc2)c(C)c1,-13,?,-10,-9%,-4,1%
NC(=O)COC(=O)c1c2c(nc3ccccc13)CCCC2,12,-11%,-4,-2%,6,/
O=C(NCc1ccccc1)[C@@H]1CCCN1C(=O)[C@@H]1CCCN1C(=O)c1cccs1,-57*,-41%,-2,-44%,17,0%
CNS(=O)(=O)c1cn(CC(=O)NCc2ccc(F)cc2)cc1S(=O)(=O)NC,-3,1%,2,0%,0,-2%
CC1(C)C(=O)OC(c2c3ccccc3cc3ccccc23)C(C)(C)C1=O (centres undefined),-6,?,12,?,10,/
CCC(=O)NC1=C(Nc2ccc(N)cc2)C(=O)c2ccccc2C1=O,-3,8.2µM*,-8,?,-13,?
O=C1CCCCC1Sc1nnc(-c2ccc3c(c2)OCO3)o1 (centres undefined),1,-15%,11,-23%,29,/
COc1cccc(CNCCCSc2nnnn2C)c1OC,/,-10%,-11,-15%,/,0%
COc1cccc(/C=C/C(=O)OCC(=O)Nc2cccc(S(=O)(=O)N3CCCCC3)c2)c1OC,7,?,1,?,1,28µM*
COc1cc(/C=C/C(=O)OCC(=O)Nc2cc(C)on2)ccc1OCC#N,-2,-1%,-8,-26%,11,/
O=C(CCN1CCN(C/C=C/c2ccccc2)CC1)Nc1ccccc1,-15,?,4,-26%,-58*,0%
O=C(Nc1ccc(F)cc1)c1nc[nH]c1C(=O)Nc1ccc([N+](=O)[O-])cc1,-1,15µM*,-3,?,7,/
N#Cc1ccsc1NC(=O)c1ccc(Cl)c([N+](=O)[O-])c1,?,2.3µM*,-11,2.9µM*,18,1%
CCOC(=O)N1CCN(Cc2nc3ccc([N+](=O)[O-])cc3c(=O)n2-c2ccccc2F)CC1,31,23µM*,3,?,25,1%
CCN(C(=O)C(NS(=O)(=O)c1cccc2nsnc12)c1ccccc1)c1ccccc1 (centres undefined),/,23µM*,-6,?,/,0%
SMILES,IL1B secr inh,TDP1 cell noCPT,D3 ag,DT40 TDP1 CPT,D3 antag,ClpP mod
COc1ccc(CC(=O)Nc2c(C(=O)N3CCN(c4ccccc4)CC3)oc3ccccc23)cc1OC,-26,?,1,?,4,-1%
N[C@H](C(=O)O)[C@H](OCc1ccccc1)C(=O)O,/,-6%,/,0%,/,/
NC(=O)C1(N2CCCCC2)CCN(CC(=O)Nc2cc(Cl)ccc2Cl)CC1,-10,-22%,-62,-21%,-88*,0%
COC1CCN(C(=O)C2CCC(=O)N(C3CCCCCC3)C2)CC1 (centres undefined),5,16%,-9,-7%,1,0%
COc1ccccc1Nc1nc(NCc2ccco2)c2ccccc2n1,/,21µM*,-11,?,10,/
COc1ccc(NC2c3ccccc3C(=O)N2c2ccccn2)cc1 (centres undefined),0,7%,-2,6%,14,0%
CCN1CCC(N(Cc2cccc(OC)c2)C(=O)Nc2cccc(C(F)(F)F)c2)CC1,/,21µM*,5,?,/,2%
COC(=O)c1ccccc1S(=O)(=O)Oc1ccc(-c2ccc(C(=O)O)cc2)cc1,-99*,-2%,-2,3%,1,/
CC(C1CC2CCC1C2)n1c(COc2ccccc2F)nnc1SCC(N)=O (centres undefined),-4,?,-3,?,0,1%
Cc1ccc(C)c(NC(=O)CN(C)S(=O)(=O)c2cccc3cccnc23)c1,-1,?,-2,?,-22,1%
CC1CN(C(=O)CCC(=O)NCc2cccs2)c2ccccc2O1 (centres undefined),/,4%,-5,2%,/,-1%
CC(=O)N1CCc2cc(S(=O)(=O)NC(C(=O)NC(C)c3ccccc3)C(C)C)ccc21 (centres undefined),50,6%,-3,2%,-6,0%
COc1ccc(NC(=S)NC(NC(=O)c2cccc(C)c2)C(Cl)(Cl)Cl)c([N+](=O)[O-])c1 (centres undefined),-10,?,-8,?,-82*,1%
CCCCCNS(=O)(=O)c1ccc(N2CCCCS2(=O)=O)cc1,/,18µM*,7,16µM*,/,1%
CCSc1nnc(SCC(=O)c2c(N)n(C)c(=O)n(C)c2=O)s1,35,23µM*,-6,?,7,/
NNC(=O)c1c(O)c2cccc3c2n(c1=O)CCC3,-6,1%,-2,-3%,18,-13%

# Screens from PubChem.
